# Source: PubChem BioAssay (NCATS)
# Several values for one entry are separate records, joined by “and”; a condition that tells them apart may be missing. Identical values can stand only once. A number with no mark means an inactive call. Records with an inconclusive call do not appear. Entries that show only a call come without a potency. Activity calls are given as the source filed them. Unless noted, calls come from the whole dose curve; as a rule, active = well fitted curve in the direction sought with a large enough effect; inconclusive = small, poorly fitted or top-dose-only effect, or another doubt; inactive = no such curve, though single readings can be large; an effect the other way counts as inactive or inconclusive.
# Key:
# [1] = molecular target: Mitogen-activated protein kinase 10 (Mus musculus) (UniProt Q61831); experiment: JNK3 AlphaScreen Assay (AID 530; active = well fitted curve in either direction with a large enough effect, not every such curve was filed as active;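 note: kinase came from lysate of stimulated human HepG2 cells; signal reports phosphorylation of biotinylated GST-cJun 1-79 at Ser73 with 10 µM ATP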)
# Procedure, shortened: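 Biotinylated GST-cJun(1-79) served as substrate for JNK3 in HepG2 lysates stimulated with IL-1beta and TNF-alpha. ATP was 10 uM final, pH 7.6. Ser73 phosphorylation was quantified by AlphaScreen (680 nm excitation).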
# [2] = molecular target: Glucocorticoid receptor (Homo sapiens) (UniProt P04150); experiment: GR-EFC Redistribution (AID 451; calls by dose curve; note: potency is the fitted concentration of half-maximal effect); conditions: CHO-K1 GR-EFC translocation, beta-gal luminescence, 2 h
# Procedure, shortened: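 CHO-K1 cells stably expressing nuclear-localized β-gal enzyme acceptor and GR fused C-terminally to the enzyme donor fragment; ligand-driven nuclear translocation restores β-gal by complementation. Compounds titrated up to 46 uM final, 2 h at 37 °C; luminescence read.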
# [3] = Cell Viability - N2a (AID 540); conditions: N2a mouse neuroblastoma cell viability; activity change, negative = cytotoxicity: at 92.2 µM (top of the series);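 note: cells exposed to compound for 40 h at 37 °C; nearly all actives have a fitted effect of over 45% in size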
# Procedure, shortened: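 In this qHTS cytotoxicity screen, ATP-dependent luciferase luminescence reports viable N2a cells after a 40 hr compound exposure in complete culture medium. Potencies are AC50 values from standard Hill equation fits.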
# [4] = Cell Viability - NIH 3T3 (AID 541); conditions: NIH 3T3 cell viability, qHTS; activity change, negative = cytotoxicity: at 92.2 µM (top of the series);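 note: cells exposed to compound for 40 hours; nearly all actives have a fitted effect of over 25% in size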
# Procedure, shortened: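 In this cytotoxicity screen, acute toxicity is scored as an ATP drop measured by CellTiter-Glo in NIH 3T3 fibroblasts following a 40 hr, 37 °C incubation with compound.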
# [5] = Cell Viability - HUV-EC-C (AID 542);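 note: cells exposed to compound for 40 hours; nearly all actives have a fitted effect of over 35% in size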; note: potency is the fitted concentration of half-maximal effect
# Procedure, shortened: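 Concentration-dependent ATP loss in HUV-EC-C cells is the measure. Exposure lasts 40 hr at 37 °C; luminescence follows CellTiter-Glo addition, and Hill fits give AC50.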
# [6] = Cell Viability - H-4-II-E (AID 543);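 note: cells exposed to compound for 40 hours; nearly all actives have a fitted effect of over 35% in size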; note: potency is the fitted concentration of half-maximal effect
# Procedure, shortened: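 AC50 from Hill-modelled qHTS concentration-response curves. H-4-II-E rat hepatoma cells in complete medium, 40 hr exposure at 37 °C, viability by CellTiter-Glo ATP luminescence.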
# [7] = Cell Viability - SH-SY5Y (AID 544); conditions: SH-SY5Y neuroblastoma cell viability; viability change, negative = cytotoxic: at 92.2 µM (top of the series);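 note: cells exposed to compound for 40 hours; nearly all actives have a fitted effect of over 55% in size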; note: potency is the fitted concentration of half-maximal effect
# Procedure, shortened: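 Quantitative HTS in SH-SY5Y neuroblastoma cells, 40 hr treatment at 37 °C, ATP content by luciferase luminescence; AC50 from Hill fits.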
# [8] = Cell Viability - Mesenchymal (AID 546); conditions: mesenchymal cells viability, qHTS; activity change, negative = cytotoxicity: at 91.7 µM (top of the series);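 note: cells exposed to compound for 40 hours before reading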
# Procedure, shortened: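 In this qHTS cytotoxicity format, glomerulus-derived human mesenchymal kidney cells received compound for 40 hr, then luciferase-based ATP quantitation. Concentration-response data were fitted with the Hill equation.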
# [9] = Cellular Toxicity (caspase-3) HepG2 (AID 654);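 note: cells exposed to compound for 16 hours before reading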
# Procedure, shortened: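 Concentration-response AC50 values reflect caspase-3/7 induction in HepG2 cells after 16 hours of compound exposure, quantified by luminescence from liberated aminoluciferin and referenced to 100 uM tamoxifen as full stimulation.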
# [10] = Cellular Toxicity (caspase-3) Jurkat (AID 655);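 note: cells exposed to compound for 16 h at 37 °C before reading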; note: potency is the fitted concentration of half-maximal effect
# Procedure, shortened: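 Jurkat cells (5000/well) in complete medium were treated with compounds for 16 hr at 37 °C, then Caspase-Glo 3/7 luminescence was read after 20 min at room temperature. Data normalized to DMSO (basal) and 100 uM tamoxifen (100%); AC50 from Hill fit.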
# [11] = Cellular Toxicity (caspase-3) HUV-EC-C (AID 656)
# Procedure, shortened: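 HUV-EC-C endothelial cells, 1000/well, were pre-incubated 5 hr at 37°C, then exposed to compounds for 16 hr at 37°C. Caspase-Glo 3/7 luminescence was read after 20 min at room temperature. AC50 came from Hill fits, normalized to DMSO and 100 uM tamoxifen.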
# [12] = Cellular Toxicity (caspase-3) SHSY5Y (AID 657); note: potency is the fitted concentration of half-maximal effect
# Procedure, shortened: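 SH-SY5Y human neuroblastoma cells (1500/well) were treated with compounds for 16 h at 37 °C, then Caspase-Glo 3/7 luminescence was read after 1 h at room temperature. Data normalized to DMSO and 10 uM staurosporine; AC50 from Hill fits.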
# [13] = Cellular Toxicity (caspase-3) BJ (AID 658)
# Procedure, shortened: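 Plated BJ cells (1000/well) rested 5 hr, received compound for 16 hr at 37 °C, then Caspase-Glo 3/7 reagent for 1 hr at room temperature before luminescence reading.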
# [14] = Cellular Toxicity (caspase-3) MRC-5 (AID 659)
# Procedure, shortened: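 Apoptosis readout in MRC-5 cells: luciferase light generated after caspase 3/7 cleaves a peptide-aminoluciferin substrate, measured post 16 hr compound incubation at 37 °C.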
# [15] = Cellular Toxicity (caspase-3) Mesangial (AID 660);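 note: combined caspase 3 and 7 activity read by Caspase-Glo luminescence; cells exposed to compound for 16 h before the caspase read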
# Procedure, shortened: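 AC50 values come from Hill-equation fits of caspase 3/7 activation, measured as Caspase-Glo luminescence in human glomerular mesangial cells exposed to compound for 16 h at 37 °C; 100% set by 100 uM tamoxifen.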
# [16] = Cellular Toxicity (caspase-3) SK-N-SH (AID 661)
# Procedure, shortened: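 Apoptosis readout in SK-N-SH neuroblastoma: Caspase-Glo 3/7 luminescence following 16 hr treatment in complete culture medium. Normalization used DMSO and 10 uM staurosporine controls.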
# [17] = Cellular Toxicity (caspase-3) H-4-II-E (AID 663); conditions: Potency: caspase-3 activation; note: potency is the fitted concentration of half-maximal effect;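 for caspase-3 activation: cells exposed to compound for 16 hr before readout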
# Procedure, shortened: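 Caspase 3/7 activation measured in H-4-II-E cells in complete culture medium after 16 hr treatment at 37 °C, using luciferase-coupled substrate readout; AC50 values come from Hill-equation fits of normalized concentration-response data.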
# [18] = Cellular Toxicity (caspase-3) Hek293 (AID 664);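 note: cells exposed to compound for 16 h at 37 °C before readout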
# Procedure, shortened: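 Apoptosis readout: Caspase-Glo 3/7 signal in human HEK293 cells following 16-hour compound incubation. Responses scaled between DMSO baseline and 100 uM tamoxifen.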
# [19] = molecular target: 3',5'-cyclic-AMP phosphodiesterase 4B (Homo sapiens) (UniProt Q07343); experiment: qHTS Assay for Inhibitors of PDE-IV (AID 607; active = well fitted activation curve with a large enough effect in the main read-out, with a control signal flat, not every such curve was filed as active)
# Procedure, shortened: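 Live HEK293 cells with a modified cyclic nucleotide-gated (CNG) channel report intracellular cAMP via membrane-potential dye fluorescence (ex 535/em 590 nm). Endogenous PDE-IV was targeted. Compounds were tested at up to 22.9 uM final; RO 20-1724 100 uM served as control.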
# [20] = Cell Viability - Renal Proximal Tubule (AID 545); conditions: renal proximal tubule cells viability, primary cells of rat origin; activity change, negative = cytotoxicity: at 91.7 µM (top of the series);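 note: cells exposed to compound for 40 hours; nearly all actives have a fitted effect of over 40% in size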; note: potency is the fitted concentration of half-maximal effect
# Procedure, shortened: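 Primary rat renal proximal tubule cells (1000/well) were treated with compounds for 40 hr at 37 °C in complete medium. Intracellular ATP was measured by CellTiter-Glo luminescence, and AC50 values came from Hill-equation fits of concentration-response data.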
# Chain of Glucocorticoid receptor (Homo sapiens) (P04150 whole entry, looked up, the tested form may be a part): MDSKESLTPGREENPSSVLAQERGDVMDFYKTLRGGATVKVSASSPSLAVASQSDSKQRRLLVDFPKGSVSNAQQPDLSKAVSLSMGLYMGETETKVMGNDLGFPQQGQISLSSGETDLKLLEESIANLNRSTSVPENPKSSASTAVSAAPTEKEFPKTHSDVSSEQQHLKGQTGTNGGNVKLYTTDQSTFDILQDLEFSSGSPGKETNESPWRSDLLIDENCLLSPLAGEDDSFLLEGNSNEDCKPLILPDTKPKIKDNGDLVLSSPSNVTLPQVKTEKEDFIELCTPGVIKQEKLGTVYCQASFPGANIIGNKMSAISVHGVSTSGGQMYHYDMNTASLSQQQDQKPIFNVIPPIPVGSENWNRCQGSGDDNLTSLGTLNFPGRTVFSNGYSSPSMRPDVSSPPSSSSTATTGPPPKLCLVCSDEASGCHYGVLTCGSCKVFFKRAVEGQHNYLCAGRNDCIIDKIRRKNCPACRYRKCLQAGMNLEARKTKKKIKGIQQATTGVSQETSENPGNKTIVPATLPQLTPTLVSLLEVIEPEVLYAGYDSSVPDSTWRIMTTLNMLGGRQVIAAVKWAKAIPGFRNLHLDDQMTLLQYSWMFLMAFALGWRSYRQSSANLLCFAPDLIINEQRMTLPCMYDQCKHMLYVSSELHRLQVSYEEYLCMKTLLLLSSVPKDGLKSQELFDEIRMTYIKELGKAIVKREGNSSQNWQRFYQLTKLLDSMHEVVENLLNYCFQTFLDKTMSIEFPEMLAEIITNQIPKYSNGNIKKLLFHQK
# Chain of 3',5'-cyclic-AMP phosphodiesterase 4B (Homo sapiens) (Q07343 whole entry, looked up): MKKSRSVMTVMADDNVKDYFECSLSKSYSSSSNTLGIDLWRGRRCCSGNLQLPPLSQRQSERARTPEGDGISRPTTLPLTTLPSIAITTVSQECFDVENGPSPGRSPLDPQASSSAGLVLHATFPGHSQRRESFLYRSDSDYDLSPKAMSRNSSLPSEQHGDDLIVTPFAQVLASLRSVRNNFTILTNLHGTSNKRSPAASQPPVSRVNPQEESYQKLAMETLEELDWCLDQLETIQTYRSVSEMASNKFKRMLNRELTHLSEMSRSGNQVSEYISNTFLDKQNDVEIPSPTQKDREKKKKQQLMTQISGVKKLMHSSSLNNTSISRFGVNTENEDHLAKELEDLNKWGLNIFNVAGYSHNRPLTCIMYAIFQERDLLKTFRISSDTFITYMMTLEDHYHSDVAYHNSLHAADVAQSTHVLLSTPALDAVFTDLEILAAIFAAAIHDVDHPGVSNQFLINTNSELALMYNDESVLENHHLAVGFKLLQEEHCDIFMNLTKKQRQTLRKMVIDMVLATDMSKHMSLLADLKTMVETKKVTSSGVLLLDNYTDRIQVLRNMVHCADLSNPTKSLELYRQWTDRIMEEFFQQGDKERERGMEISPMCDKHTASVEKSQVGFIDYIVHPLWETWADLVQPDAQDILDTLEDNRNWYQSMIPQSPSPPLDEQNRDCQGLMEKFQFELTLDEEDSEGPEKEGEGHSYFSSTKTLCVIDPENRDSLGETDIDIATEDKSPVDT
structure (smiles),measurement,setting,value
OC(CCCN1CCCCC1)(c1ccccc1)c1ccccc1,outcome,[1],inactive
CCN(CC)CCOc1ccc(/C(=C(\Cl)c2ccccc2)c2ccccc2)cc1,Potency,[2],> 20.6 µM
same,outcome,[1],inactive
OCc1c[nH]c2ccccc12,outcome,[1],inactive
same,Potency,[3],inactive
same,"activity change, negative = cytotoxicity",[4],0.242%
same,Potency,[5],inactive
same,Potency,[6],inactive
same,Potency,[7],inactive
same,Potency,[8],inactive
same,outcome,[9],inactive
same,Potency,[10],inactive
same,outcome,[11],inactive
same,Potency,[12],inactive
same,outcome,[13],inactive
same,outcome,[14],inactive
same,outcome,[15],inactive
same,outcome,[16],inactive
same,Potency,[17],inactive
same,outcome,[18],inactive
NCC(=O)O,Potency,[2],> 46 µM
same,outcome,[1],inactive
same,outcome,[19],inactive
O=C(NO)c1ccccc1,outcome,[1],inactive
same,Potency,[3],inactive
same,Potency,[5],inactive
same,Potency,[6],inactive
same,Potency,[7],inactive
same,Potency,[20],inactive
same,Potency,[8],inactive
same,outcome,[9],inactive
same,Potency,[10],inactive
same,outcome,[11],inactive
same,Potency,[12],inactive
same,outcome,[13],inactive
same,outcome,[14],inactive
same,outcome,[15],inactive
same,outcome,[16],inactive
same,Potency,[17],inactive
same,outcome,[18],inactive
CC(C)(C)c1ccc(O)c(O)c1,outcome,[1],inactive
same,"activity change, negative = cytotoxicity",[4],-146% (active)
same,Potency,[7],12.6 µM (active)
same,"activity change, negative = cytotoxicity",[20],-98.1% (active)
same,"activity change, negative = cytotoxicity",[8],-100% (active)
same,outcome,[9],inactive
same,Potency,[10],inactive
same,outcome,[11],inactive
same,Potency,[12],inactive
same,outcome,[13],inactive
same,outcome,[14],inactive
same,outcome,[15],inactive
same,outcome,[16],inactive
same,Potency,[17],inactive
same,outcome,[18],inactive
Brc1ccccc1-c1ccccc1,outcome,[1],inactive
same,Potency,[3],inactive
same,"activity change, negative = cytotoxicity",[4],3.13%
same,Potency,[5],inactive
same,Potency,[6],inactive
same,Potency,[7],inactive
same,Potency,[20],inactive
same,Potency,[8],inactive
same,outcome,[9],inactive
same,Potency,[10],inactive
same,outcome,[11],inactive
same,Potency,[12],inactive
same,outcome,[13],inactive
same,outcome,[14],inactive
same,outcome,[15],inactive
same,outcome,[16],inactive
same,Potency,[17],inactive
same,outcome,[18],inactive
O=C(c1ccccc1)c1ccccc1,outcome,[1],inactive
same,Potency,[3],inactive
same,"activity change, negative = cytotoxicity",[4],-23.6%
same,Potency,[5],inactive
same,Potency,[6],inactive
same,Potency,[7],inactive
same,Potency,[20],inactive
same,Potency,[8],inactive
same,outcome,[9],inactive
same,Potency,[10],inactive
same,outcome,[11],inactive
same,Potency,[12],inactive
same,outcome,[13],inactive
same,outcome,[14],inactive
same,outcome,[15],inactive
same,outcome,[16],inactive
same,Potency,[17],inactive
same,outcome,[18],inactive
Brc1ccc([C@H]2CN3CCSC3=N2)cc1,Potency,[2],> 46 µM
same,outcome,[1],inactive
same,outcome,[19],inactive
c1ccc2occc2c1,outcome,[1],inactive
same,Potency,[3],inactive
same,"activity change, negative = cytotoxicity",[4],-5.88%
same,Potency,[5],inactive
same,Potency,[6],inactive
same,Potency,[7],inactive
same,Potency,[20],inactive
same,Potency,[8],inactive
same,outcome,[9],inactive
same,Potency,[10],inactive
same,outcome,[11],inactive
same,Potency,[12],inactive
same,outcome,[13],inactive
same,outcome,[14],inactive
same,outcome,[15],inactive
same,outcome,[16],inactive
same,Potency,[17],inactive
same,outcome,[18],inactive
CC(C)N(CCC(=O)c1ccc2ccccc2c1)Cc1ccccc1,Potency,[2],> 46 µM
same,outcome,[1],inactive
same,outcome,[19],inactive
Cc1cc(C(C)(C)C)c(O)c(C(C)(C)C)c1,Potency,[3],inactive
same,"activity change, negative = cytotoxicity",[4],2.09%
same,Potency,[5],inactive
same,Potency,[6],inactive
same,Potency,[7],inactive
same,Potency,[20],inactive
same,Potency,[8],inactive
same,outcome,[9],inactive
same,Potency,[10],inactive
same,outcome,[11],inactive
same,Potency,[12],inactive
same,outcome,[13],inactive
same,outcome,[14],inactive
same,outcome,[15],inactive
same,outcome,[16],inactive
same,Potency,[17],inactive
C1=CC2C3C=CC(C3)C2C1 (stereo not given),outcome,[1],inactive
same,Potency,[3],inactive
same,Potency,[5],inactive
same,Potency,[6],inactive
same,Potency,[7],inactive
same,Potency,[20],inactive
same,Potency,[8],inactive
same,outcome,[9],inactive
same,Potency,[10],inactive
same,outcome,[11],inactive
same,Potency,[12],inactive
same,outcome,[13],inactive
same,outcome,[14],inactive
same,outcome,[15],inactive
same,outcome,[16],inactive
same,Potency,[17],inactive
same,outcome,[18],inactive
CCOC(=O)NNc1nncc2ccccc12,Potency,[2],> 20.6 µM
same,outcome,[1],inactive
same,outcome,[19],inactive
Nc1c[n+](N2CCOCC2)no1,Potency,[2],> 46 µM
same,outcome,[1],inactive
same,outcome,[19],inactive
Nc1c2ccccc2nc2ccccc12,outcome,[1],inactive
same,"activity change, negative = cytotoxicity",[3],-89.3% (active)
same,"activity change, negative = cytotoxicity",[4],-137% (active)
same,Potency,[5],15.8 µM (active)
same,Potency,[6],15.8 µM (active)
same,Potency,[7],7.94 µM (active)
same,Potency,[20],31.6 µM (active)
same,Potency,[10],31.6 µM (active)
same,outcome,[11],inactive
same,Potency,[12],39.8 µM (active)
same,outcome,[14],inactive
same,outcome,[15],inactive
same,Potency,[17],31.6 µM (active)
COc1ccccc1N1CCN(CCN2C(=O)CC3(CCCC3)CC2=O)CC1,Potency,[2],> 46 µM
same,outcome,[1],inactive
same,outcome,[19],inactive
O=C(Oc1ccccc1)c1ccccc1O,outcome,[1],inactive
same,Potency,[3],inactive
same,Potency,[5],inactive
same,Potency,[6],inactive
same,Potency,[7],inactive
same,Potency,[20],inactive
same,Potency,[8],inactive
same,outcome,[9],inactive
same,Potency,[10],inactive
same,outcome,[11],inactive
same,Potency,[12],inactive
same,outcome,[13],inactive
same,outcome,[14],inactive
same,outcome,[15],inactive
same,outcome,[16],inactive
same,Potency,[17],inactive
same,outcome,[18],inactive
CC(C)(c1ccc(O)cc1)c1ccc(O)cc1,outcome,[1],inactive
same,Potency,[3],inactive
same,"activity change, negative = cytotoxicity",[4],-22.2% and -23.1%
same,Potency,[5],inactive
same,Potency,[6],inactive
same,Potency,[7],inactive
same,Potency,[20],inactive
same,Potency,[8],inactive
same,outcome,[9],inactive
same,Potency,[10],inactive
same,outcome,[11],inactive
same,Potency,[12],inactive
same,outcome,[13],inactive
same,outcome,[14],inactive
same,outcome,[15],inactive
same,outcome,[16],inactive
same,Potency,[17],inactive
same,outcome,[18],inactive
